tim23-1 inh: growth inhibitors of tim23-1 mutant yeast, primary screen, luminescence, uHTS; 330,000 compounds, 1.3% hits; inhibition, % at 20 µM; S. cerevisiae tim23-1 growth, BacTiter-Glo luminescence, 24 h;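 active = growth inhibition of the mutant yeast at or above 50%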;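 also: temperature-sensitive mutant grown at 25 °C; plate controls were DMSO-treated mutant yeast for no effect and medium wells lacking yeast for full effect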
tim10-1 inh: growth inhibitors of tim10-1 mutant yeast, primary screen, luminescence, uHTS; S. cerevisiae tim10-1 ts strain growth, BacTiter-Glo, 24 h; inhibition, % at 20 µM; 330,000 compounds, 2.2% hits;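 active = inhibition of at least 40%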;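 also: mutant grown at 25 °C; 0% = DMSO wells with yeast and 100% = wells holding no yeast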
PfHsp90 set2: growth inhibition of PfHsp90-expressing yeast, primary screen, antimalarial PfHsp90 inhibitor project, S. cerevisiae, BacTiter-Glo luminescence, single point, set 2 | BacTiter-Glo ATP, 48 h; yeast lacking PDR1 and PDR3 efflux regulators | inhibition, % at 9.4 µM | 310,000 compounds, 0.32% hits | AID 504621, 2011;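 active = every replicate shows inhibition above about 80%, whatever the replicate mean, limit read from the data; inconclusive = mean inhibition reaches the set limit but some replicate falls short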;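 also: 0% = DMSO neutral controls and 100% = 20 µM radicicol positive controls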
TIM10 inh: growth inhibitors of isogenic TIM10 control yeast, primary screen, counter-screen for tim10-1 yeast inhibitor project, luminescence, uHTS | S. cerevisiae TIM10 strain growth, BacTiter-Glo luminescence, 24 h | 330,000 compounds, 1.4% hits | inhibition, % at 10 µM;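 active = inhibition of 40% or more at the single tested concentration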;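 also: wild-type TIM10 isogenic control strain grown at permissive 25 °C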
NALP3 yeast inh: NALP3 inflammasome inhibitors in reconstituted yeast, primary screen, luminescence, uHTS. Yeast reconstituted NLRP3/ASC/caspase-1, beta-gal luminescence, 24 h. inhibition, % at 10 µM. 330,000 compounds, 0.39% hits. AID 2825, 2010;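 active = inhibition of 50% or more; inactive = inhibition below 50%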;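 also: plate controls were induced DMSO wells for no effect and uninduced yeast grown without galactose for full effect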
SKKanGAS inh: S. pyogenes SKKanGAS growth inhibitors in kanamycin, primary screen, streptokinase expression inhibitor project, SKKanGAS strain, BacTiter-Glo luminescence; 6 h; inhibition, % at 7.5 µM; 300,000 compounds, 1.3% hits; AID 1662, 2009;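 active = mean replicate score, as percent of positive control median, at least 50; inconclusive = mean below 50 but one replicate at or above 50; inactive = mean and every replicate below 50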;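 also: strain carries kanamycin resistance gene driven by streptokinase promoter and grows in 40 µg/ml kanamycin; loss of luminescence reflects streptokinase promoter inhibition or plain growth inhibition; 0% = median of DMSO wells and 100% = positive control at its reference dose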
* = called active by the depositor; i = inactive; ? = inconclusive; nt = no result shown. The list is not random: actives were taken first. Their share in the collection is about 4.6%.

SMILES	tim23-1 inh	tim10-1 inh	PfHsp90 set2	TIM10 inh	NALP3 yeast inh	SKKanGAS inh
Cc1cc(=O)c(C(=O)O)cn1Nc1ccc(F)cc1	10	12	10	3	-10	27
COc1cccc(N2C(N)=NC(N)=NC2(C)C)c1	5	-16	7	2	-6	95*
COCCNC(=O)/C(C#N)=C/c1ccc(-c2ccc(OC)cc2[N+](=O)[O-])o1	-8	-13	9	-6	-9	7
CCCN(CC(=O)Nc1ccccc1OC)C(=O)c1cccc(S(=O)(=O)Nc2ccc(OC)cc2)c1	15	13	nt	8	6	-1
Oc1ccc(Nc2ncnc3scc(-c4ccccc4)c23)cc1	9	17	-9	0	-10	0
COc1ccc(NC(=O)C(Cl)=C(Cl)Cl)cn1	-21	-37	14	-17	4	2
CCC(=O)OC1(C)C(=O)C2=COC(c3ccc(OC)cc3)=CC2=C(Br)C1=O (configuration not stated)	13	-10	113*	-6	0	12
CCCCNc1c(-c2cccc(-c3ccc(OC)cc3)c2)nc2ccc(C)cn12	-2	33	-12	2	26	63*
Cc1ccc(-c2onc3ccc(C(=O)/C=C/N(C)C)cc23)cc1	27	36	119*	22	2	16
Cc1ccc(NC(=S)c2nc3ccccc3[nH]2)c(C)c1	15	40	-72	23	31	82*
O=C(Nc1cc(S(=O)(=O)N2CCOCC2)ccc1N1CCOCC1)c1cccs1	-3	-2	4	7	18	nt
CC(=O)NC1=NC(=O)/C(=C/c2cc(C)n(-c3ccc(NC(C)=O)cc3)c2C)S1	10	12	nt	12	-1	79*
CCn1cc(C(=O)N[C@H](C(=O)NCCCN2CCOCC2)C(C)C)c(=O)c2cc3c(cc21)OCO3	-6	-16	0	-2	11	0
CC(C)(C)c1ccc(C(=O)Nc2ccc(F)cc2)s1	41	17	9	23	12	53*
Cc1ccccc1-n1cnc2cc(NCc3cccs3)ccc21	43	25	12	36	7	50*
Cc1cc(C)c(OCC(=O)Nc2ccc(NC(=O)c3ccco3)cc2)c([N+](=O)[O-])c1	nt	nt	-16	nt	nt	nt
CC(C)CC(C(=O)Nc1ccccc1)N1C(=O)C2C3C=CC(C3)C2C1=O (configuration not stated)	26	27	nt	22	-3	-6
Nc1nonc1-c1nc2ccccc2n1CC(=O)N/N=C\c1ccc(-c2ccc(Cl)cc2)o1	-9	20	-7	-21	-4	99*
CCCCN(CC)S(=O)(=O)c1ccc(C(=O)Nc2nnc(-c3ccccc3Cl)o2)cc1	0	21	-45	36	-2	99*
COC(=O)CSCC(=O)Nc1nnc(-c2cccc(C)c2)s1	11	20	-2	22	-3	nt
CCCCCn1c(CN2CCN(c3cc(Cl)ccc3C)CC2)nc2c1c(=O)[nH]c(=O)n2C	28	17	14	20	9	86*
CCCn1c(NC(=O)c2ccc(Br)cc2)nc2ccccc21	-1	24	nt	11	7	-5
Cc1cc(C)nc(N/N=C/c2cc(Br)ccc2O)n1	26	-31	-51	-4	38	69*
O=C(Nc1cccc([N+](=O)[O-])c1)c1cccc(C(=O)Nc2cccc([N+](=O)[O-])c2)c1	-10	-31	-5	21	5	5
COC(=S)Nc1cccc(C(F)(F)F)c1	0	6	-18	9	-1	19
SMILES	tim23-1 inh	tim10-1 inh	PfHsp90 set2	TIM10 inh	NALP3 yeast inh	SKKanGAS inh
Brc1c(C[n+]2ccccc2)nc2ccccn12	6	1	-1	6	-3	5
O=C(Nc1nc(-c2ccccc2)cs1)C1CCCO1 (configuration not stated)	1	3	7	1	39	-8
COc1ccccc1C(CNC(=O)c1ccc(S(=O)(=O)N2CCCCC2)cc1)N(C)C (configuration not stated)	11	14	3	7	1	nt
Cc1[nH][nH]c(=O)c1C(c1ccc(-c2ccc(C(=O)O)cc2)o1)c1c(C)[nH][nH]c1=O	nt	nt	-10	nt	nt	nt
OCCN(CCO)c1ccc(C(c2ccc(Cl)cc2)c2ccc(N(CCO)CCO)cc2Cl)c(Cl)c1	10	29	-15	15	17	93*
CCOC(=O)c1cc(-c2ccc3c(c2)OCCO3)nc2c1c(C)nn2CCC#N	31	22	1	18	4	81*
O=C1CCN(Cc2ccccc2)C=C1c1ccc(Cl)cc1	43	18	-9	19	9	nt
COc1cccc(/C=N/NC(=O)c2cc3c(OC)ccc(OC)c3[nH]2)c1O	29	1	-5	22	10	106*
Cc1cc(C)n(-c2nc(Nc3ccccc3C)nc(-n3nc(C)cc3C)n2)n1	14	34	nt	20	12	98*
CCn1c(NC(=O)/C=C/c2ccc(F)cc2)nc2ccccc21	49	13	-38	4	15	62*
COc1ccc(C(=O)/C=C/C(=O)N(Cc2ccccc2)C(C(=O)NC2CCCCC2)c2ccncc2)c(O)c1 (configuration not stated)	34	18	-39	23	-2	-3
Cc1ccc2nc(Nc3nc(C)cc(-c4ccccc4)n3)[nH]c(=O)c2c1	-15	-1	11	9	27	86*
COc1cc2[nH]c(=O)c(C(=O)NCCCN3CCOCC3)c(O)c2cc1OC	-19	-23	10	5	4	-4
COc1cc(/C=C/C(=O)OCC(=O)c2c(N)n(C)c(=O)n(C)c2=O)ccc1OCC#N	0	3	15	-13	4	56*
CC1CCCC(C)N1CCNC(=O)CCc1nnc2n(Cc3ccccc3)c(=O)c3ccccc3n12 (configuration not stated)	-9	-7	11	6	17	0
CCN(CC(=O)Nc1ccccc1C(F)(F)F)C(=O)c1ccc2[nH]c3c(c2c1)CC(C)CC3 (configuration not stated)	35	28	nt	18	-9	-13
O=C(NCCS(=O)(=O)N1CCN(c2ccccc2)CC1)c1cccs1	-6	1	12	-8	13	-6
CC1CC(C)CN(S(=O)(=O)c2cc3c(cc2Cl)NC(=O)CO3)C1 (configuration not stated)	-7	4	-19	5	-7	-1
Cc1ccc(O)c(C(=O)CC(=O)c2ccc(C(C)(C)C)cc2)c1	29	14	19	-4	20	95*
Cc1ccc(C2/C(=C(\O)c3ccc4c(c3)OCCO4)C(=O)C(=O)N2Cc2cccnc2)cc1 (configuration not stated)	4	-17	0	-5	15	7
